The source of these data is PubChem BioAssay (Tox21).

Values without a mark were called inactive. Calls of active or inactive are those of the source. Calls come from the whole dose curve; as a rule, active = well fitted curve in the direction sought with a large enough effect in the repeat runs; inconclusive = weak or mixed curves; inactive = flat fitted curve, though single readings scatter.
% is set by controls: 0 for no effect and ±100 for the full control effect.

The first experiment in a line: qHTS assay to test for compound auto fluorescence at 460 nm (blue) in HEK293 cell free culture (AID 720681). The settings on record: cell-free medium, autofluorescence 405/460 nm (blue); series mostly up to 91.3 µM; fluorescence, % of fluorescent control: at the top concentration. A digest of the protocol: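 Test compounds were pinned into cell-free culture medium (DMEM with 10% FBS) and fluorescence was read directly at Ex/Em 405/460 nm. Signals were expressed as fluorescence equivalents of triamterene, with DMSO vehicle as control.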
`Cc1ncc([C@@H](CCCCCCc2ccc3c(n2)NCCC3)CC(=O)O)cn1`: the “fluorescence, % of fluorescent control” value was 0.583%.
The same measure, in the same setting: then `O=C1NC(=O)C2CC=CCC12` (stereo not given), with 0.285%; and `CCCCc1nc(Cl)c(CO)n1Cc1ccc(-c2ccccc2-c2nn[nH]n2)cc1`, with -0.11% [at 46 µM]; and `Cc1ccccc1N=C(N)N=C(N)N`, with -0.447%.
On the same count and under the same terms, the result for `O=S(=O)(O)c1cccc(S(=O)(=O)O)c1` reads 0.0462%; that for `C1CCC2(CCCCO2)OC1`, 0.0347%; that for `COc1c(N2CCNC(C)C2)c(F)cc2c(=O)c(C(=O)O)cn(C3CC3)c12` (stereo not given), -0.157% [at 46 µM].
The same measure, in the same setting: the result for `CC[N+](CC)(CC(=O)Nc1c(C)cccc1C)Cc1ccccc1` (tested in a mixture with another compound) reads -0.0703%.
As for `O=C(O)Cc1csc(-c2ccc(Cl)cc2)n1`, the “fluorescence, % of fluorescent control” value was 0.0169% [at 46 µM].
For `CCCCCCC#CC(=O)OC`, the “fluorescence, % of fluorescent control” value is -0.032%.
Still for that read-out and setting: the result for `CCCCN(CCC(=O)OCC)C(C)=O` reads 0.0084%; that for `CC(=O)NC(=O)c1ccccc1O`, 2.02% [at 46 µM].
Still for that read-out and setting: then `CC[N+](CC)(CC)CCOc1cccc(OCC[N+](CC)(CC)CC)c1OCC[N+](CC)(CC)CC`, with -0.142% [at 46 µM].
For `Cc1nc2ccc(CN(C)c3ccc(C(=O)N[C@@H](CCC(=O)O)C(=O)O)s3)cc2c(=O)[nH]1`, the compound was classed as inactive.
As for `NC(CCC(=O)O)C(=O)O` (stereo not given), the “fluorescence, % of fluorescent control” value is 0.108%.
Take `CCOC(=O)OC(C)OC1=C(C(=O)Nc2ccccn2)N(C)S(=O)(=O)c2ccccc21` (stereo not given): the “fluorescence, % of fluorescent control” value was -0.022% [at 46 µM].
Regarding `Cc1ncc(COP(=O)(O)O)c(C=O)c1O`, the “fluorescence, % of fluorescent control” value was 0.459% [at 46 µM].
In the case of `N[C@@H](CCC(=O)O)C(=O)O`, the compound was called inactive.
As to `CCCC[N+](C)(CCCC)CCCC`, the “fluorescence, % of fluorescent control” value is -0.172%.
`CO[C@@]1(NC(=O)C(C(=O)O)c2ccc(O)cc2)C(=O)N2C(C(=O)O)=C(CSc3nnnn3C)CO[C@@H]21` (stereo not given in full): the fluorescence, % of fluorescent control is 0.413% [at 18.6 µM].
Turning to `C=CC(=O)OCCCl`, the “fluorescence, % of fluorescent control” value was 0.0588% [at 95.7 µM].
As to `CC1=C(C/C=C(\C)CCC[C@H](C)CCC[C@H](C)CCCC(C)C)C(=O)c2ccccc2C1=O`, the “fluorescence, % of fluorescent control” value was 0.0089% [at 46 µM].
On the same count and under the same terms, then `C=CCCC(=O)O`, with 0.0425%; and `CCC(C(=O)NC(=O)NC(C)=O)c1ccccc1` (stereo not given), with 0.142% [at 46 µM].
Take `CCCCOC(=O)CCC(C)=O`: the “fluorescence, % of fluorescent control” value is -0.159%.
Take `C[N+]12CCC(CC1)C(OC(=O)C(O)(c1ccccc1)c1ccccc1)C2` (stereo not given): the fluorescence, % of fluorescent control was 0.066% [at 18.6 µM].
On the same count and under the same terms, the result for `CCCCCCCCCC[N+](C)(C)[O-]` reads -0.141%.
Still for that read-out and setting: the result for `CC(C)(N)C#N` reads 0.0883% [at 95.7 µM]; that for `Nc1c2c(nc3c1CCC3)CCCC2`, -0.0184% [at 46 µM].
The same measure, in the same setting: then `Cc1ccc(-c2ncc(Cl)cc2-c2ccc(S(C)(=O)=O)cc2)cn1`, with -0.142% [at 46 µM]; and `O=C(O)c1cn(C2CC2)c2cc(N3CCNCC3)c(F)cc2c1=O`, with -0.0136% [at 18.6 µM].
As to `CC1CCC(CO)CC1` (stereo not given), the “fluorescence, % of fluorescent control” value was -0.076% [at 95.7 µM].
Same read-out and setting: then `FB(F)F`, with -0.16% [at 95.7 µM].
As to `COc1ccnc(CS(=O)c2nc3cc(OC(F)F)ccc3[nH]2)c1OC` (stereo not given), the call was inactive.
With `O=S(=O)(O)c1cc(O)c(O)c(S(=O)(=O)O)c1`, the “fluorescence, % of fluorescent control” value was -0.0141%.
Same read-out and setting: the result for `N[C@H](C(=O)O)[C@@H](O)c1ccc(O)c(O)c1` reads 5.3% [at 46 µM].

The nature of another experiment: qHTS assay to test for compound auto fluorescence at 535 nm (green) in HEK293 cell free culture (AID 720682). The note with it: cell-free medium, green autofluorescence 485/535 nm, hits give high values; series mostly up to 91.3 µM; activity change: at the top concentration. The essentials:
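Green-label autofluorescence (485 nm excitation, 535 nm emission) measured on compound added to cell-free culture medium (DMEM, 10% FBS). Output is expressed relative to fluorescein.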
Consider `Cc1ncc([C@@H](CCCCCCc2ccc3c(n2)NCCC3)CC(=O)O)cn1`, for which the “activity change” value is -0.0206%.
`CCCCc1nc(Cl)c(CO)n1Cc1ccc(-c2ccccc2-c2nn[nH]n2)cc1`: the “activity change” value was -0.327% [at 46 µM].
On the same count and under the same terms, then `Cc1ccccc1N=C(N)N=C(N)N`, with -0.43%; and `O=S(=O)(O)c1cccc(S(=O)(=O)O)c1`, with 0.0592%; and `O=C(O)Cc1csc(-c2ccc(Cl)cc2)n1`, with 0.004% [at 46 µM].
On to `CCCCN(CCC(=O)OCC)C(C)=O`, for which the “activity change” value is 0.0494%.
The same measure, in the same setting: the result for `CC(=O)NC(=O)c1ccccc1O` reads 0.0484% [at 46 µM]; that for `CC[N+](CC)(CC)CCOc1cccc(OCC[N+](CC)(CC)CC)c1OCC[N+](CC)(CC)CC`, -0.178% [at 46 µM].
`Cc1nc2ccc(CN(C)c3ccc(C(=O)N[C@@H](CCC(=O)O)C(=O)O)s3)cc2c(=O)[nH]1`: the call was inactive.
Consider `NC(CCC(=O)O)C(=O)O` (stereo not given), for which the “activity change” value was 0.0127%.
Same read-out and setting: the result for `CCOC(=O)OC(C)OC1=C(C(=O)Nc2ccccn2)N(C)S(=O)(=O)c2ccccc21` (stereo not given) reads 0.006% [at 46 µM]; that for `Cc1ncc(COP(=O)(O)O)c(C=O)c1O`, -0.0021% [at 46 µM].
In the case of `N[C@@H](CCC(=O)O)C(=O)O`, the call was inactive.
Consider `CCCC[N+](C)(CCCC)CCCC`, for which the “activity change” value was -0.309%.
